The values that follow come from PubChem BioAssay (NCI).

Some test systems named below: NCI-H23 lung; NCI-H226 lung; NCI-H322M lung; HOP-62 NSCLC; NCI-H460 lung; HOP-92 NSCLC; A549/ATCC NSCLC; 786-0 renal; COLO 205 colon; DU-145 prostate; K-562 leukemia; MALME-3M melanoma; MDA-MB-231 breast; RXF 393 renal; SF-268 CNS; SF-295 CNS; SF-539 CNS; UACC-257 melanoma; M14 melanoma.
What all share (test): NCI-60 one-dose screen, 48 h (100 = growth as untreated, 0 = no growth, -100 = all killed)
Conditions in all cases: 10 µM unless noted

Compounds without any hit were thinned out: in the full panel of roughly 83,000, 20% have a hit.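 A percent growth of 40 corresponds to 60% growth inhibition; 0 means no net growth; -100 means all cells died. Active threshold: below 10.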 Unmarked numbers belong to inactive results. Calls of active or inactive are those of the source.

For the molecule `Cc1ccc2nc3c(n2c1)C(=O)C(=O)c1ccccc1-3`, the growth with NCI-H23 lung is -12.4% (active); in the experiment on NCI-H226 lung, -44.1% (active); in the experiment with NCI-H322M lung it was -80.7% (active); in the experiment with HOP-62 NSCLC, -74.9% (active); with NCI-H460 lung it was -71.1% (active); with HOP-92 NSCLC it was -77.2% (active). The growth with A549/ATCC NSCLC was -77.3% (active); with 786-0 renal, -81% (active); with COLO 205 colon, -69.2% (active); in the experiment with DU-145 prostate, -89.5% (active); in the experiment with K-562 leukemia it was -48.3% (active); with MALME-3M melanoma it was -85.2% (active). Moreover, the growth in the experiment with MDA-MB-231 breast was -48.8% (active); with RXF 393 renal, -91.3% (active); in the experiment on SF-268 CNS, -78.2% (active); in the experiment with SF-295 CNS, -71.1% (active); in the experiment on SF-539 CNS, -90.1% (active); in the experiment with UACC-257 melanoma, -90.3% (active). Also, the growth in the experiment on M14 melanoma was -81.3% (active).

As for `Oc1c(Cl)cc(Oc2cc(Cl)c(O)c(CN3CCOCC3)c2)cc1CN1CCOCC1`, the growth in the experiment on NCI-H23 lung is 99.6%; in the experiment with NCI-H226 lung, 92.7%; with NCI-H322M lung, 96%; with HOP-62 NSCLC, 81.2%; in the experiment with NCI-H460 lung, 93.4%; in the experiment with HOP-92 NSCLC, 79%. Also, the growth was 78.7% with A549/ATCC NSCLC; 105% in the experiment on 786-0 renal; 105% with COLO 205 colon; 101% in the experiment with DU-145 prostate; 81.4% in the experiment on K-562 leukemia; 105% in the experiment on MALME-3M melanoma. Moreover, the growth in the experiment with MDA-MB-231 breast is 96.6%; with RXF 393 renal, 104%; in the experiment on SF-268 CNS it was 87.9%; in the experiment with SF-295 CNS it was 99.4%; in the experiment on SF-539 CNS, 98.2%; in the experiment with UACC-257 melanoma it was 86.4%. Besides, in the experiment with M14 melanoma, the growth was 105%.

As to `O=C(Nc1nc2c(C(F)(F)F)cccc2s1)c1cc(Cl)ccc1O`, the growth in the experiment with NCI-H23 lung is 3.47% (active); in the experiment on NCI-H226 lung, -3.02% (active); in the experiment with NCI-H322M lung, 4.87% (active); with HOP-62 NSCLC, -7.84% (active); in the experiment on NCI-H460 lung, 2.33% (active); in the experiment with HOP-92 NSCLC it was -27.8% (active). Further, the growth is 3.66% (active) with A549/ATCC NSCLC; 1.42% (active) in the experiment with 786-0 renal; -69.9% (active) with COLO 205 colon; 23% in the experiment with DU-145 prostate; 5.1% (active) with K-562 leukemia; -24.8% (active) in the experiment with MALME-3M melanoma. The growth in the experiment with MDA-MB-231 breast was -13.2% (active); in the experiment with RXF 393 renal, -5.36% (active); in the experiment with SF-268 CNS, 21.2%; in the experiment on SF-295 CNS it was -21.2% (active); with SF-539 CNS, 15%; in the experiment with UACC-257 melanoma, -23.7% (active). Moreover, in the experiment with M14 melanoma, the growth is 8.01% (active).

On to `O=C(Nc1ccc2c(c1)C(=O)c1ccccc1-2)c1ccccc1`, for which the growth with NCI-H23 lung was 95%; with NCI-H226 lung it was 97.6%; with NCI-H322M lung, 101%; with HOP-62 NSCLC it was 44.3%; in the experiment with NCI-H460 lung, 87.4%; in the experiment on HOP-92 NSCLC, 82.1%. Besides, the growth was 100% in the experiment on A549/ATCC NSCLC; 52.1% with 786-0 renal; 97.8% in the experiment with COLO 205 colon; 81.9% with DU-145 prostate; 81.2% in the experiment on K-562 leukemia; 90.2% in the experiment with MALME-3M melanoma. The growth with MDA-MB-231 breast is 81.9%; with RXF 393 renal, 99.2%; with SF-268 CNS it was 65.2%; in the experiment with SF-295 CNS it was 103%; in the experiment on SF-539 CNS, 52.6%; in the experiment with UACC-257 melanoma it was 111%. The growth with M14 melanoma is 88%.

`COc1ccc(C2=NN(C(C)=O)C(c3cccc(Nc4ccnc5cc(Cl)ccc45)c3)C2)cc1` (centres undefined): the growth is 60.7% in the experiment with NCI-H23 lung; 74.5% with NCI-H226 lung; 63.9% with NCI-H322M lung; 38% with HOP-62 NSCLC; 64.9% in the experiment on NCI-H460 lung; 32.7% in the experiment with HOP-92 NSCLC. Further, the growth was 45.5% with A549/ATCC NSCLC; 58.6% in the experiment with 786-0 renal; 19.1% with COLO 205 colon; 62.3% in the experiment on DU-145 prostate; 18.3% in the experiment on K-562 leukemia; 65.8% in the experiment on MALME-3M melanoma. Besides, the growth with MDA-MB-231 breast was 63%; in the experiment on RXF 393 renal, 51.1%; in the experiment on SF-268 CNS, 48.2%; with SF-295 CNS, 52.5%; in the experiment on SF-539 CNS, 72.7%; in the experiment with UACC-257 melanoma it was 49.2%. Also, in the experiment with M14 melanoma, the growth is 40.2%.

For the molecule `COc1cc(C2CC(c3ccc(C)cc3)=NN2C=O)ccc1OCCN(C)C` (centres undefined), the growth in the experiment on NCI-H23 lung was 106%; in the experiment on NCI-H226 lung, 86.4%; in the experiment with NCI-H322M lung, 94.3%; in the experiment with HOP-62 NSCLC it was 87.9%; in the experiment on NCI-H460 lung, 99%; in the experiment on HOP-92 NSCLC it was 77.7%. Besides, the growth is 84.6% with A549/ATCC NSCLC; 101% in the experiment with 786-0 renal; 95.8% with COLO 205 colon; 105% with DU-145 prostate; 83% in the experiment on K-562 leukemia; 83.1% in the experiment on MALME-3M melanoma. The growth in the experiment on MDA-MB-231 breast is 97.2%; in the experiment with RXF 393 renal it was 79.8%; in the experiment with SF-268 CNS, 89.8%; in the experiment with SF-295 CNS, 97.4%; in the experiment with SF-539 CNS it was 89.5%; in the experiment on UACC-257 melanoma, 92.9%. For the same molecule, the growth in the experiment with M14 melanoma was 96.8%.
